# Mdm2 MdmX PPI: inhibitors of human Mdm2-MdmX association, primary screen, cell-based, luminescence, split luciferase, SaOS-2, uHTS; Protein Mdm4 (Homo sapiens) + E3 ubiquitin-protein ligase Mdm2 (Homo sapiens), …; SaOS-2 split-luciferase Mdm2/MdmX complementation; inhibition, % at 8 µM; 330,000 tested, 3% active; AID 485346, 2010;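 active = inhibition of at least 50% at 8 µM in the primary screen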
# Target sequence (O15151 whole entry, looked up): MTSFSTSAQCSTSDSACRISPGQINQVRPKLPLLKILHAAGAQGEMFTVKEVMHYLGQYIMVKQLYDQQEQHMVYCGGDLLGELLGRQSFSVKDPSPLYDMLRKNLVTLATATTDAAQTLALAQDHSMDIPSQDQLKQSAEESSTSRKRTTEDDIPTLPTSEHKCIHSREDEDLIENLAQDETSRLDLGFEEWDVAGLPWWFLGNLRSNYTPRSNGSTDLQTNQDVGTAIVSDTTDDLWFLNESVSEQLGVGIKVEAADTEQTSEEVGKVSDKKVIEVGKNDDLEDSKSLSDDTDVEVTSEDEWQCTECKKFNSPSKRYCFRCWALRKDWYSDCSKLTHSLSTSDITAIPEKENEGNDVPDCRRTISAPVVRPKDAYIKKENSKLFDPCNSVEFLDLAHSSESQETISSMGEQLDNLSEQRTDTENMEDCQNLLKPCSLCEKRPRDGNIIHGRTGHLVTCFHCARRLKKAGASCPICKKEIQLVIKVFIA
# Target sequence (Q00987 whole entry, looked up): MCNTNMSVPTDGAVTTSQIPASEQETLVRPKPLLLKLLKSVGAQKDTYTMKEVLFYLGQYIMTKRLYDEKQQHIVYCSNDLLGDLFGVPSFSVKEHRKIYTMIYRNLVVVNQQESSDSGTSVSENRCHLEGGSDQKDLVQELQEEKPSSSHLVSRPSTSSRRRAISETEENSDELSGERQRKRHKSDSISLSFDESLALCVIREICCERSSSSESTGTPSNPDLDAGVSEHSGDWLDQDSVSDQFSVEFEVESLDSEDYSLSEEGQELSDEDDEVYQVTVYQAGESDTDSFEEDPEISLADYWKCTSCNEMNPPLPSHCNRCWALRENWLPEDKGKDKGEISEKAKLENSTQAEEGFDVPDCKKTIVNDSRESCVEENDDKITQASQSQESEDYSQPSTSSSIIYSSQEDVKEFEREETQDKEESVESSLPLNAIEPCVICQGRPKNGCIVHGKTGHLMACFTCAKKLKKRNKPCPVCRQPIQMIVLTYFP
# Shn3 3UTR inh: reduction of Shn3 3'UTR firefly luciferase signal, primary screen, Schnurri-3 inhibitor project, cell-based, Clone20 osteoblasts, set 2; inhibition, % at 12.5 µM; 360,000 tested, 0.52% active; Clone20 osteoblast Shn3 3'UTR firefly luciferase, 24 h;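 active = mean inhibition of at least 75% with every replicate also reaching 75%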;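 note: 0% = median of neutral control wells and 100% = pilot-screen positive control compound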
# 697 NFkB inh: inhibitors of PMA/ionomycin-induced NF-kB reporter, 697 cells, primary screen, B-cell NF-kB inhibitor project, cell-based, luminescence, uHTS | inhibition, % at 4 µM | 330,000 tested, 0.33% active | 697 B-cell NF-kB luciferase reporter, 16 h; in the data active = inhibition above about 35%
# Jurkat NFkB inh: inhibitors of induced NF-kB luciferase reporter, primary screen, TCR NF-kB activation inhibitor project, cell-based, luminescence, uHTS; Jurkat, PMA/ionomycin-induced NF-kB luciferase reporter; inhibition, % at 4 µM; 330,000 tested, 0.53% active; AID 435003, 2010; in the data active = inhibition above about 50%
# Gli-Sufu block: Gli-Sufu pathway antagonists, primary screen, luciferase luminescence, Sufu-KO-LIGHT cells, uHTS; Sufu-KO-LIGHT fibroblasts, Gli luciferase reporter luminescence; inhibition, % at 5 µM; 340,000 tested, 0.74% active; AID 588413, 2011;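 active = inhibition above about 55%, limit read from the data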;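 note: 0% = DMSO-treated cells and 100% = wells with medium but no cells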
# Mdm2-MdmX conf: Mdm2-MdmX complex disruptors, retested hits, confirmation, luminescence, single concentration; shares compounds with Mdm2 MdmX PPI; Mdm2-MdmX binding, luminescent assay; inhibition, % at 8 µM; 10,000 tested, 55% active; AID 489028, 2010; in the data active = inhibition above about 40%
# Full FLuc ctr: full-length luciferase signal inhibition, confirmation, counter-screen for Mdm2/MdmX interaction inhibitor project, cell-based, single concentration, SaOS-2; shares compounds with Mdm2 MdmX PPI; SaOS-2 full-length luciferase counterscreen, luminescence; inhibition, % at 8 µM; 6,200 tested, 77% active;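 active = mean inhibition at 8 µM reaching about 37%, which flags the compound as non-specific, limit read from the data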;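 note: p53-null SaOS-2 cells with luciferase driven by a doxycycline-inducible promoter; compound on cells about two nights before reading with doxycycline added after day one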
# An asterisk follows results filed as active; x = no result shown. This is a sample that favours compounds with a hit; in the whole collection about 3.8% have one here.
SMILES,Mdm2 MdmX PPI,Shn3 3UTR inh,697 NFkB inh,Jurkat NFkB inh,Gli-Sufu block,Mdm2-MdmX conf,others
CCCC(=O)Nc1cc(S(=O)(=O)N(CC)CC)ccc1Cl,15.6,3.5,-0.1,11.9,-3.0,x,
COc1ccc([C@@H]2[C@@H]3C(=O)N(C(C)(C)C)C(=O)[C@@H]3[C@]3(Cc4ccccc4)C(=O)N(c4ccc(Br)cc4)C(=O)N23)cc1,62.9*,23.0,-24.2,8.6,-13.0,71.3*,Full FLuc ctr=35.6
O=C(c1ccc(Br)o1)N1CCN(c2ccc3nnc(-c4ccccc4)n3n2)CC1,57.9*,13.6,-98.3,-16.8,27.3,-4.4,
COc1cc(/C=C2\SC(N)=NC2=O)ccc1O,59.9*,1.8,-7.7,6.3,-26.1,52.3*,Full FLuc ctr=57.1*
Cc1cccc(C)c1NC(=O)CNC(=O)c1ccncc1,14.2,7.9,-17.7,1.6,-5.0,x,
Cc1ccc2nc(NC(=O)C3CCN(S(=O)(=O)c4cc([N+](=O)[O-])ccc4Cl)CC3)sc2c1,66.7*,65.0,-46.2,2.8,-7.2,67.2*,Full FLuc ctr=47.0*
Cc1ccc(Cl)cc1NC(=O)COC(=O)c1ccccc1O,24.0,-14.0,1.0,10.8,5.6,x,
CCOc1ccc(NC(=O)CSc2nnnn2-c2ccc(C(N)=O)cc2)cc1,37.4,-5.7,-4.3,-9.4,1.9,x,
CC(C)(C)c1cc(-c2nc(N)nc(N)n2)c(O)c(C(C)(C)C)c1,68.0*,71.6,21.2,1.4,-17.8,5.8,
CCN(CC)CCCCCCCCOC(=O)c1cc(OC)c(OC)c(OC)c1,50.2*,-13.7,-23.1,-14.4,6.7,27.8,
Cc1ccc2nc(NC(=O)C3CCCN(S(=O)(=O)c4cccc5nsnc45)C3)sc2c1 (centres undefined),37.7,-9.8,-17.1,-15.6,-13.7,x,
CCN(CC)CCCn1c(SCC(=O)Nc2cccc(F)c2)nnc1-c1ccoc1C,11.4,-13.9,-0.4,-2.5,13.0,x,
O=C(Nc1cccc([N+](=O)[O-])c1)N1CCCCCC1,-4.3,-17.7,-8.4,-0.6,x,x,
O=c1cc(O)c2sc(Nc3ccc(Cl)c(F)c3)nc2[nH]1,71.6*,3.4,6.1,-4.8,4.0,55.5*,Full FLuc ctr=44.8*
Cn1c(=O)[nH]c(=O)c2c1nc(SCC(N)=O)n2Cc1cccc(Br)c1,63.5*,-7.5,33.1,-0.5,26.4,32.5,
N#Cc1ccc(S(=O)(=O)N2CCC(C(=O)Nc3cccc(C(=O)NC4CC4)c3)CC2)cc1,2.9,-2.7,19.5,13.2,1.9,x,
Cc1cc(OCCCN2CCCC2)ccc1Cl,-2.1,3.4,4.3,5.4,8.9,x,
COC(=O)c1c(C)n(-c2ccc(C)cc2)c2ccc(O)cc12,52.6*,-4.3,-5.0,9.3,0.6,45.6*,Full FLuc ctr=54.7*
O=C(CN1C(=O)/C(=C\c2cccc(Br)c2)Oc2ccccc21)NCCCN1CCOCC1,63.2*,-18.2,5.1,-13.8,-2.4,10.7,
Cn1nc(-c2ccccc2)c(CSc2ccccc2Cl)c1Cl,52.6*,-28.9,0.2,18.6,-19.0,64.6*,Full FLuc ctr=55.9*
COc1ccccc1NC(=O)Cn1c([N+](=O)[O-])cnc1C,22.7,4.4,-11.1,0.9,-6.9,x,
C=C(C)Cn1c2ccc(NC(=O)CCOCC)cc2c(=O)n1C,x,-19.0,x,x,x,x,
Cc1ccc2nc(-c3ccc(NC(=S)NC4CC(C)(C)NC(C)(C)C4)cc3)sc2c1,98.6*,-71.2,-134.0,-62.5,-98.4,-34.6,
CN1C(=O)C(O)(CC(=O)/C=C\c2ccc3c(c2)OCO3)c2ccccc21 (centres undefined),55.3*,-44.3,-8.6,11.5,4.9,-2.5,
COc1cc([N+](=O)[O-])cc2sc(NC(=O)c3c(F)cccc3F)nc12,-2.2,0.2,15.1,-12.1,-6.8,x,
SMILES,Mdm2 MdmX PPI,Shn3 3UTR inh,697 NFkB inh,Jurkat NFkB inh,Gli-Sufu block,Mdm2-MdmX conf,others
CCCc1ccc(OC(=O)c2ccc(O)cc2Cl)cc1,-82.0,-67.8,-159.6,-123.1,-105.4,x,
Cc1cc(/C=C2\SC(=Nc3ccccc3)NC2=O)c(C)n1-c1ccc(S(N)(=O)=O)cc1,61.5*,24.0,13.1,-0.9,16.5,49.5*,Full FLuc ctr=57.1*
CCN(CC)CCN(C(=O)CCS(=O)(=O)c1ccccc1)c1nc2cc(C)cc(C)c2s1,8.2,46.1,-13.8,7.6,-8.0,x,
CC1(NC(=O)/C=C/c2nc3ccccc3s2)CCS(=O)(=O)C1 (centres undefined),2.5,-15.3,-23.1,-26.9,-9.4,x,
O=C(Nc1ccc([N+](=O)[O-])cc1Br)c1cc2ccccc2nc1Cl,84.6*,12.0,-25.9,-12.8,7.4,12.6,
FC(F)Sc1ccc(NC(=S)NC(c2ccccc2)c2ccccc2)cc1,100.3*,57.1,-17.6,-3.1,-4.2,74.2*,Full FLuc ctr=38.1*
COc1ccccc1/C=C/C1(C(=O)NC2CCCC2)CC(=O)N1c1ccccc1 (centres undefined),65.1*,31.9,10.6,31.7,-9.3,63.5*,Full FLuc ctr=79.2*
Cc1cc2nc(-c3ccc(SCC(=O)NC(C)C)nc3)[nH]c2cc1C,-52.0,x,-44.3,-69.7,x,x,
Cc1ccc(CN2CC(N3CCN(C)CC3)CS2(=O)=O)cc1 (centres undefined),x,-3.0,x,x,x,x,
COC(=O)c1cc2ccsc2n1Cc1cccc(F)c1,-5.2,-14.3,-21.8,-4.0,-27.2,x,
Cn1ccnc1SCC(=O)Nc1cccc(S(=O)(=O)N2CCCCC2)c1,13.8,9.5,5.2,-5.8,2.1,x,
CCC(C)Sc1cc(-c2nc3cc(C)ccn3c2NC2CCCCC2)ccc1OC (centres undefined),84.3*,31.5,-61.6,-37.6,16.2,-11.5,
CSc1cccc(NC(=S)N(CCCN2CCCC2)Cc2cccn2Cc2ccc(Cl)cc2)c1,72.9*,40.3,12.3,-25.6,37.0,43.8*,Full FLuc ctr=62.7*
Nc1c(C(=O)c2ccccc2O)cnn1-c1ccc(S(=O)(=O)N2CCOCC2)cc1[N+](=O)[O-],70.2*,x,11.7,14.8,x,14.6,
CC[C@]12c3[nH]c4cc(CCC(=O)N(C)C)ccc4c3CCN1C(=O)[C@@H](CC(=O)NCCN1CCOCC1)C[C@@H]2C(=O)N1CCN(C(=O)C2CC2)CC1,17.6,-4.9,16.1,x,-6.5,x,
Cc1c(C)c2ccc(OCC(=O)N3CCN(c4ccc(F)cc4)CC3)c(C)c2oc1=O,10.7,-25.4,5.3,5.5,-1.2,x,
O=C(CNc1cccc2ccccc12)N/N=C/C(Br)=C/c1ccccc1,59.1*,90.5*,-129.3,48.9,1.1,37.2,Full FLuc ctr=47.0*
COc1ccc(/C=C2\SC(=S)N(Cc3cccnc3)C2=O)cc1C,59.2*,-13.8,-25.0,-15.5,8.9,31.6,
O=C(Nc1nnc(-c2ccccc2F)s1)Nc1ccccc1F,0.7,-72.8,-27.3,-45.8,-68.8,x,
CCSc1nnnn1-c1ccccc1,25.2,-2.1,12.9,12.1,31.0,x,
